Assay [1] concerns the target Luciferin 4-monooxygenase (Photinus pyralis) (UniProt P08659). Put plainly: qHTS assay to identify small molecule inhibitors of firefly luciferase (AID 1224835). Also: nearly all actives have a fitted effect of over 25% in size. Also: potency is read from the fitted curve at half-maximal effect. An outline of the steps:
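Inhibition of purified Photinus luciferase is measured by luminescence. Substrate levels (D-luciferin, ATP) sit at their KM values. Each compound is tested in a concentration series.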
(In qHTS, concentration-response curves come from the screen itself.)

Assay [2] in a line: qHTS assay to identify small molecule agonists of the constitutive androstane receptor (CAR) signaling pathway - cell viability counter screen (AID 1224836). Also: nearly all actives have a fitted effect of over 45% in size. An outline of the steps: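 Using CellTiter-Fluor, viability of HepG2 cells harbouring hCAR and CYP2B6-2.2kb was measured following 23 h incubation with a 15-concentration compound series plus PK11195 (0.75 uM final).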
A short description of assay [3]: qHTS assay to identify small molecule antagonists of the constitutive androstane receptor (CAR) signaling pathway - cell viability counter screen (AID 1224837). Also: nearly all actives have a fitted effect of over 45% in size. In short, it runs like this: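 Read-out: CellTiter-Fluor fluorescence after 23 hr at 37 C/5% CO2. Cells: HepG2 double-stable for hCAR and CYP2B6-2.2kb. Compounds tested at 15 concentrations in the presence of CITCO, final concentration 50 nM.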

Assay [4] has as its target Nuclear receptor subfamily 1 group I member 3 (Homo sapiens) (UniProt Q14994). The assay is described as follows: qHTS assay to identify small molecule antagonists of the constitutive androstane receptor (CAR) signaling pathway (AID 1224838).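 Also: HepG2 cells stably expressing hCAR with CYP2B6 luciferase reporter stimulated by CITCO; nearly all actives have a fitted effect of over 40% in size.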 In short, it runs like this: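 Read-out: ONE-Glo luciferase luminescence after 30 min at room temperature. HepG2-CYP2B6-hCAR double-stable cells, compounds in 15-point titration plus 50 nM CITCO final, 24 h at 37 C/5% CO2.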

The target is the same in assay [5]. The assay is described as follows: qHTS assay to identify small molecule agonists of the constitutive androstane receptor (CAR) signaling pathway (AID 1224839). Also: nearly all actives have a fitted effect of over 15% in size. Also: potency is read from the fitted curve at half-maximal effect.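 As to activation: HepG2 cells stably carrying human CAR and a CYP2B6 luciferase reporter.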 In short, it runs like this: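 Double-stable HepG2 cells (hCAR, CYP2B6-2.2kb) seeded 4 h before compound addition. Exposure 24 h with 0.75 uM PK11195 final. Luciferase detected by ONE-Glo.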
Assay [6] can be described thus: qHTS assay to identify small molecule antagonists of the estrogen related receptor signaling pathway with the pleiotropic PPARgamma coactivator (PGC) from Tox21 10K library - cell viability counter screen (AID 1224840; active = well fitted cell-killing curve with a large enough effect in the repeat runs, not every such curve was filed as active; also: nearly all actives have a fitted effect of over 40% in size). In short, it runs like this:
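Fluorescence read-out of CellTiter-Fluor viability reagent, added after cells had been exposed to compound in DMSO for 17.5 h at 37 C; 30 min development at 37 C/5% CO2. Cells: PGC/ERR line, 2,000/well.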

The target in assay [7] is Thyrotropin receptor (Homo sapiens) (UniProt P16473). The assay is described as follows: qHTS assay to identify small molecule agonists of the thyroid stimulating hormone receptor (TSHR) signaling pathway (AID 1224843; calls by dose curve; also: nearly all actives have a fitted effect of over 45% in size). An outline of the steps:
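A cell-based cAMP HTRF format was run in TSHR-transfected HEK293 cells, 800 per well. Treatment: 30 min, room temperature. Detection: 1 h with labelled cAMP and anti-cAMP cryptate. Concentration-response over 15 points, three replicates.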

A short description of assay [8]: qHTS assay to identify small molecule agonists of the hypoxia (HIF-1) signaling pathway - cell viability counter screen (AID 1224844; calls by dose curve; also: nearly all actives have a fitted effect of over 50% in size; also: potency is read from the fitted curve at half-maximal effect). In short, it runs like this:
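CellTiter-Glo luminescence read-out, 30 min RT, taken in the same wells as the beta-lactamase HRE reporter assay; HRE-bla ME-180 cells, 0.5% dialyzed FBS, 17 hr compound treatment at 37C, 5% CO2.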

The nature of assay [9]: qHTS assay to identify small molecule agonists of the hypoxia (HIF-1) signaling pathway (AID 1224846; active = well fitted activation curve with a large enough effect in the signal ratio in the repeat runs, not every such curve was filed as active; the % refers to the signal ratio). In short, it runs like this: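 Beta-lactamase FRET read-out (CCF4-AM substrate) from ME-180 cells carrying an HRE-driven bla reporter, after 17 hrs compound exposure at 37C/5% CO2. Cells were seeded at 2,000 per well in 0.5% dialyzed FBS medium and preincubated 5 hrs.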

The nature of assay [10]: qHTS RealTime-Glo MT Cell Viability Assay in HepG2 cells - 24 hour (AID 1224867). Also: nearly all actives have a fitted effect of over 50% in size. In short, it runs like this: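 Real-time, nonlytic viability: 600 HepG2 cells/well mixed with NanoLuc enzyme plus prosubstrate; 5 h settle, compound (DMSO) added by pintool; luminescence monitored over 40 h at 37 C.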
Assay [11] can be described thus: qHTS RealTime-Glo MT Cell Viability Assay in HEK293 cells - 32 hour (AID 1224868). Also: nearly all actives have a fitted effect of over 50% in size. Also: potency is read from the fitted curve at half-maximal effect. In short, it runs like this:
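Cells + reagent dispensed (600 cells/well, HEK293) → 5 h at 37 C/5% CO2 → 23 nL compound in DMSO pinned → 40 h at 37 C → luminescence read at 0, 8, 16, 24, 32, 40 h.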

Assay [12] can be described thus: qHTS RealTime-Glo MT Cell Viability Assay in HepG2 cells - 40 hour (AID 1224870). Also: nearly all actives have a fitted effect of over 50% in size. In short, it runs like this:
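Real-time viability: cells seeded at 600 per well together with NanoLuc and cell-permeant prosubstrate, compounds added after 5 h incubation. Luminescence tracked at 0, 8, 16, 24, 32 and 40 h of exposure.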

Assay [13] in a line: A CellTox Green Cytotoxicity Assay to monitor cytotoxicity in HEK293 cells - 40 hour (AID 1224871). Also: nearly all actives have a fitted effect of over 45% in size. Also: potency is read from the fitted curve at half-maximal effect. In short, it runs like this:
(§1)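 Read-out: fluorescence of a cell-impermeant cyanine dye staining DNA of dead cells, proportional to cytotoxicity. HEK293, 600 cells/well with reagent, compound (23 nL DMSO) added after 5 h; reads at 0, 8, 16, 24, 32, 40 h.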

The nature of assay [14]: qHTS assay to identify small molecule agonists of H2AX (AID 1224845; active = well fitted activation curve with a large enough effect in the signal ratio in the repeat runs, not every such curve was filed as active; the % refers to the signal ratio). In short, it runs like this:
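Phospho-H2AX Ser139 measured by HTRF (ex 320 nm; em 665 and 620 nm) after 24 hr antibody incubation. Compounds, 15 concentrations, 0.76% DMSO, were applied to CHO-K1 cells for 3hr at 37C before lysis.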

Assay [15] in a line: A CellTox Green Cytotoxicity Assay to monitor cytotoxicity in HEK293 cells - 0 hour (AID 1224869). Also: nearly all actives have a fitted effect of over 50% in size. In short, it runs like this:
as §1

The nature of assay [16]: qHTS assay to identify small molecule agonists of H2AX - cell viability counter screen (AID 1224847; calls by dose curve; also: top concentration of the series differs between compounds; nearly all actives have a fitted effect of over 30% in size). In short, it runs like this:
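Quantitative HTS viability measurement: CHO-K1 wild-type cells in serum (10% FBS) medium, short 3 hr drug exposure at 37C with 0.76% DMSO, CellTiter-Glo luminescent detection.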

Assay [17] is described as follows: qHTS assay to identify small molecule antagonists of the estrogen related receptor signaling pathway with the pleiotropic PPARgamma coactivator (PGC) from Tox21 10K library (AID 1224841; call rule not given here). An outline of the steps: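 Luminescence read-out (One-Glo luciferase reagent, 30 min at room temperature) from PGC/ERR cells exposed to DMSO-dissolved test compounds for 18 h at 37 C; cells, 2,000 per well, had been preincubated 6 h before compound transfer.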

Assay [18] in a line: qHTS assay to identify small molecule agonists of the estrogen related receptor signaling pathway with the pleiotropic PPARgamma coactivator (PGC) from Tox21 10K library (AID 1224842). Also: nearly all actives have a fitted effect of over 15% in size. An outline of the steps: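 Luminescence from One-Glo (30 min, room temperature) measured after PGC/ERR cells had 18 h at 37 C with pinned compound (23 nL in DMSO). Cells had been seeded at 2,000 per well and pre-incubated 6 h.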

The nature of assay [19]: qHTS assay to identify small molecule antagonists of the estrogen related receptor (ERR) signaling pathway from Tox21 library (AID 1224848). Also: nearly all actives have a fitted effect of over 50% in size. Also: potency is read from the fitted curve at half-maximal effect. An outline of the steps: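 ERR cell line, 2,000 cells/well. 6 h settle, then compound (DMSO) added; 18 h at 37 C; ONE-Glo luminescence after 30 min RT.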
The nature of assay [20]: qHTS assay to identify small molecule agonists of the estrogen related receptor (ERR) signaling pathway from Tox21 library (AID 1224849; calls by dose curve; also: nearly all actives have a fitted effect of over 15% in size). Particulars: ERR reporter cell line, ONE-Glo luciferase, 18 h; at 92.4 µM (top of the series) unless noted. An outline of the steps: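 Luminescence readout (ONE-Glo, 30 min RT) after 18 h compound exposure at 37 C of NTP-supplied ERR reporter cells; cells were plated 6 h before compound addition by pin tool.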

Each structure is given as a SMILES string. A number with no mark means an inactive call. Inconclusive results are not listed. Active and inactive are the calls of the source. Unless noted, calls follow the shape of the dose curve; as a rule, active = well fitted curve in the direction sought with a large enough effect in the repeat runs; inconclusive = weak or mixed curves; inactive = no such curve, though single readings can be large; an effect the other way counts as inactive or inconclusive.
% is scaled to controls: 0 for no effect and ±100 for the full control effect.

Nuclear receptor subfamily 1 group I member 3 (Homo sapiens), sequence (Q14994 whole entry, looked up): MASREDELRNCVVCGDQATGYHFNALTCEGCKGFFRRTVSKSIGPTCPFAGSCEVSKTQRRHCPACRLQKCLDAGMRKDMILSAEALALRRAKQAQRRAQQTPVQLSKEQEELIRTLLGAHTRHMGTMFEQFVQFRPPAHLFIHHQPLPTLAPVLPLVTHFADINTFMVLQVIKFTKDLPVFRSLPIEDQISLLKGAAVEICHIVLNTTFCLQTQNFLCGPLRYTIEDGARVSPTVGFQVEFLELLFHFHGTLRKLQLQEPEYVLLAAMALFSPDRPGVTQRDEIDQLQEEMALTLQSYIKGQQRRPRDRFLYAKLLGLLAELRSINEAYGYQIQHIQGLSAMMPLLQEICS
Thyrotropin receptor (Homo sapiens), sequence (P16473 whole entry, looked up): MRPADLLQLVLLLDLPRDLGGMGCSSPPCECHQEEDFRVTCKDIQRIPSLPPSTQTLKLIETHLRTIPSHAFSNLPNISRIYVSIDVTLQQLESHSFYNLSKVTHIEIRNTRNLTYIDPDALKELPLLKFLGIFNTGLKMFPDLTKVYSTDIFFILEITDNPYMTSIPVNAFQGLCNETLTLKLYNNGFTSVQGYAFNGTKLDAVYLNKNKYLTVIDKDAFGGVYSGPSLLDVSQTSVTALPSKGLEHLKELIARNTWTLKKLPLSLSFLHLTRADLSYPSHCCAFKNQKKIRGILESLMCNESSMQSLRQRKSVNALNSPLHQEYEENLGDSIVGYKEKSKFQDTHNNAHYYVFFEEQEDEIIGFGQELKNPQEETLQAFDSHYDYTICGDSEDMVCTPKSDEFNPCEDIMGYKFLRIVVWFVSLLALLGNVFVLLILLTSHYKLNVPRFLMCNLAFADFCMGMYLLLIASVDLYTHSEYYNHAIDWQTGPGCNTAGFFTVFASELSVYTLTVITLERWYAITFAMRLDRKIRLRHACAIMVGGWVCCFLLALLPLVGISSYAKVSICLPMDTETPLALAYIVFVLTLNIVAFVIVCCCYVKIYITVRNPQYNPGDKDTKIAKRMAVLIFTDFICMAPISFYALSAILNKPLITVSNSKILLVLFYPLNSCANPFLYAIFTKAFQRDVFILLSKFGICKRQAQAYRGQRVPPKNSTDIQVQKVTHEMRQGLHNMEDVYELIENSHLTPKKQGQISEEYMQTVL
Luciferin 4-monooxygenase (Photinus pyralis), sequence (P08659 whole entry, looked up): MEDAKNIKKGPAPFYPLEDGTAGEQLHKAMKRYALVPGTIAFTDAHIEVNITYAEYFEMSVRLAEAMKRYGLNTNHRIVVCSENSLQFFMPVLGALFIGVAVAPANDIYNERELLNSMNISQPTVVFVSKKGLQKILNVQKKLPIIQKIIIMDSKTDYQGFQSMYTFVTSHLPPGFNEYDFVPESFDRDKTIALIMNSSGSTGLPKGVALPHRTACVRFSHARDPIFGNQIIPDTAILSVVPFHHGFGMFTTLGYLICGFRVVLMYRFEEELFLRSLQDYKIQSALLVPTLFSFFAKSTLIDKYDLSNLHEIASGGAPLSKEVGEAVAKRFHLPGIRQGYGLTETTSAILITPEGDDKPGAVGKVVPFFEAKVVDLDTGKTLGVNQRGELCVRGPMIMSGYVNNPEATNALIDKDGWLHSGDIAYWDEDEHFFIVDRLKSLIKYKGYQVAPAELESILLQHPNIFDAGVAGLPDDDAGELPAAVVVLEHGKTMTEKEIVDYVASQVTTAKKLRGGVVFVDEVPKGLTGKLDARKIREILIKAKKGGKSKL

Turning to `CC(C)=CCCC(C)CCOC=O` (centres undefined), the Potency entry in assay [1], in [2], in [3], in [4], in assay [5] and in assay [6] was “inactive” throughout. Besides, the Potency entry in assay [7], in [8], in assay [10], in [11], in assay [12] and in assay [13] was “inactive” throughout. For the same compound, the compound was classed as inactive in [9].

For `COc1ccc2nc(NC(=O)Nc3ccccc3)sc2c1`, the Potency in [1] is 0.389 µM (active); in assay [5], 10.6 µM (active); in assay [8], 19 µM (active); in assay [11], 5.35 µM (active); in [13], 26.8 µM (active). Besides, the Potency entry in assay [2], in assay [3], in [4], in assay [6], in assay [7] and in assay [14] was “inactive” in each case. The Potency result in assay [10], in assay [15] and in [12] was “inactive” throughout. For the same compound, the compound was classed as inactive in assay [9].

Consider `COc1cc(Cl)ccc1Cl`, for which the Potency entry in [1], in [2], in assay [3], in [4], in assay [5] and in [6] was “inactive” each time. The Potency result in assay [7], in assay [8], in assay [14], in assay [16], in assay [10] and in assay [11] was “inactive” each time. For the same compound, the Potency result in [15] and in [12] was “inactive” each time. Further, the result in assay [9] was inactive.

In the case of `CCCC(CCC)(C(=O)OCC)C(=O)OCC`, the Potency entry in assay [1], in assay [2], in [3], in assay [4], in assay [5] and in assay [6] was “inactive” in each case. In addition, the Potency entry in assay [7], in assay [8], in [14], in assay [16], in assay [10] and in [11] was “inactive” each time. Moreover, the Potency entry in assay [15], in [12] and in assay [13] was “inactive” in each case. The compound was classed as inactive in assay [9].

As for `O=C1CCN(c2ccccc2)N1`, the Potency result in assay [1], in [2], in [3], in assay [4], in assay [5] and in [6] was “inactive” throughout. Further, the Potency result in assay [17], in assay [18], in [8], in assay [16], in assay [10] and in assay [12] was “inactive” in each case. For the same compound, the Potency entry in assay [13] was “inactive”. Further, in assay [9], the call was inactive. In addition, the Potency in assay [19] is 17.3 µM (active). For the same compound, in assay [20], the activity change, positive = activation is -36.4%.

Take `CCCCNCCCC`: the Potency result in [1], in [2], in assay [3], in assay [4], in [5] and in assay [6] was “inactive” in each case. Moreover, the Potency result in assay [17], in assay [18], in [7], in [8], in [14] and in assay [16] was “inactive” each time. Moreover, the Potency result in assay [19], in [10], in assay [11], in assay [15], in assay [12] and in assay [13] was “inactive” each time. For the same compound, the compound was called inactive in assay [9]. In addition, the activity change, positive = activation in assay [20] is 0.877%.

In the case of `CCCCC(CC)COC(=O)COc1cc(Cl)c(Cl)cc1Cl` (centres undefined), the Potency entry in assay [1], in assay [2], in [3], in [4], in assay [5] and in [6] was “inactive” each time. Besides, the Potency result in [8], in assay [14], in assay [16], in assay [10], in assay [11] and in assay [15] was “inactive” throughout. For the same compound, the Potency result in assay [13] was “inactive”. Moreover, the compound was called inactive in [9].

These data come from PubChem BioAssay (Tox21).
